# Reference: PubChem BioAssay (NCI)
# Compounds without any hit were thinned out: in the full panel of roughly 83,000, 20% have a hit.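 Step 1: grow cells in 96-well plates. Step 2: add test compound at a single concentration. Step 3: incubate 48 h. Step 4: record percent growth.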 Calls of active or inactive are those of the source. The calls were made as follows: active = growth percent below 10; inactive = the rest.
# System: UO-31 renal
# Assay: NCI-60 one-dose screen, 48 h (100 = growth as untreated, 0 = no growth, -100 = all killed)
# Conditions: 10 µM unless noted
row,SMILES,growth
1,CC(O)CN(CC(C)O)N(CC(C)O)CC(C)O (stereo not drawn),91.1% (inactive)
2,COc1ccc(/C=C2\CCCC3=C2N=C2SC=NN2C3c2ccc(OC)c(OC)c2)cc1OC (stereo not drawn),40% (inactive)
3,COc1ccc(CN2C(=O)/C(=C\C(=O)c3ccc(OCCN4CCCCC4)cc3)c3ccccc32)cc1,39.3% (inactive)
4,CCN(CC)CCCNc1c2ccc(Cl)cc2nc2ccc(OC)cc12,-69.2% (active)
5,O=C1C=C(OCC=C(C(F)(F)F)C(F)(F)F)c2ccccc2C1=O,49.9% (inactive)
6,Cc1ccc(S(=O)(=O)N/N=C2\CC3CCC2C3)cc1 (stereo not drawn),93.9% (inactive)
7,O=C(O)CS(=O)c1ccc(Cl)cc1 (stereo not drawn),102% (inactive)
8,CCN(CC)CCCC(C)Nc1c(C)cnc2cc(Cl)c(C)cc12 (stereo not drawn),66.8% (inactive)
9,Oc1ccc([S+](c2ccc(O)cc2)c2ccc(O)cc2)cc1,87.5% (inactive)
10,CC(C)CSc1nc(-c2ccc(F)cc2)c(C#N)c(N2CCCCC2)n1,95.3% (inactive)
11,CC(=O)Nc1ccc(C(=O)/C=C/c2ccc(N(C)C)cc2)cc1,74.5% (inactive)
12,CCCCCN1CCN(C(CC(=O)c2ccccc2)C(=O)c2ccccc2)CC1 (stereo not drawn),95% (inactive)
13,CCCCCC(=C/c1ccccc1)/C=N/N=C(N)N,-53.2% (active)
14,CC(=O)c1ccc2c(c1)c1ccccc1n2C,60.8% (inactive)
15,CC1(C)NC(=S)NC1=O,90.6% (inactive)
16,CC(=O)OCC(=O)[C@@]1(O)[C@H](C)C[C@H]2[C@@H]3C=C(C)C4=Cc5c(cnn5-c5ccc(F)cc5)C[C@]4(C)[C@H]3[C@@H](O)C[C@@]21C,3.92% (active)

# System: TK-10 renal
# Assay: as above
# Conditions: 10 µM unless noted
row,SMILES,growth
1,COc1cc2c(c(OC)c1OC)C(=O)CC(c1cccc(C(=O)Nc3cccc(Br)c3)c1)O2 (stereo not drawn),109% (inactive)
2,CCC(C)CC(N)O (stereo not drawn),99% (inactive)
3,S=C(N/N=C/c1cc(Cl)cc(Cl)c1)NC12CC3CC(CC(C3)C1)C2,11.1% (inactive)
4,CCCNC(=O)Oc1ccc(/C(=C(/CC)Cc2ccccc2)c2ccc(OCCN(CC)CC)cc2)cc1,85.8% (inactive)
5,O=CN/N=C/c1ccc(Cl)c([N+](=O)[O-])c1,8.5% (active)
6,CNc1ccc(Nc2ccc(S(=O)(=O)O)cc2)c2c1C(=O)c1ccccc1C2=O,126% (inactive)
7,O=C(/C=C1\C(=O)N(Cc2ccccc2)c2ccccc21)c1ccc(OCCN2CCCCC2)cc1,40.3% (inactive)
8,Cc1ccc(C(=O)NN)cc1,110% (inactive)
9,CC1Cc2cc(F)ccc2-n2cccc21 (stereo not drawn),96.5% (inactive)
10,CCCCCCCCCCN1CC2CCCCC2C1 (stereo not drawn),81.4% (inactive)
11,O=C(Nc1ccc(Cl)c(Cl)c1)O/N=C\c1c(Cl)ccc([N+](=O)[O-])c1Cl,-97.2% (active)
12,C/C(=C\c1ccc2ccccc2c1)[N+](=O)[O-],-47% (active)
13,CCCCCCCCC1OC1CCCCCCCC(=O)O (stereo not drawn),104% (inactive)
14,Cc1sc(NC(=O)c2ccc(C(C)(C)C)cc2)c(C(=O)O)c1C,68.4% (inactive)
15,CN1NC(c2ccccc2)NN(C)C1=O,114% (inactive)
16,COc1cc2cc3cc4cc(OC)c(OC)cc4c(C)[n+]3cc2cc1OC (tested in a mixture with another compound),117% (inactive)
17,CC(C)(C)C(=O)OCOP(=O)(OCOC(=O)C(C)(C)C)C1CC(O)N(O)C1=O (stereo not drawn),63.6% (inactive)
18,CC(=O)OC1/C=C\CC/C=C\C1 (stereo not drawn),124% (inactive)
19,O=C(/C=C\c1ccc(NCc2ccc(C(=O)O)cc2)cc1)CCl,93.4% (inactive)
20,CCCCCCC(C)N(CC(C)(C)O)C(=O)c1ccc([N+](=O)[O-])cc1 (stereo not drawn),92.6% (inactive)
21,COc1ccc(/C=N/c2cc(C(C)(C)C)nn2-c2ccccc2)cc1,117% (inactive)
22,COc1ccc(/C=C2\SC(=O)N(Cc3cc(=O)oc4ccc(OC)cc34)C2=O)cc1,97.8% (inactive)
23,CNCCCNCCCCNCCCN1C(=O)c2ccc3c4c(ccc(c24)C1=O)C(=O)N(CCCNCc1ccccc1OC)C3=O,41.9% (inactive)
24,CC(O)CN(CC(C)O)N(CC(C)O)CC(C)O (stereo not drawn),99.3% (inactive)
25,COc1ccc(/C=C2\CCCC3=C2N=C2SC=NN2C3c2ccc(OC)c(OC)c2)cc1OC (stereo not drawn),60.9% (inactive)
26,COc1ccc(CN2C(=O)/C(=C\C(=O)c3ccc(OCCN4CCCCC4)cc3)c3ccccc32)cc1,113% (inactive)
27,CCN(CC)CCCNc1c2ccc(Cl)cc2nc2ccc(OC)cc12,-4.36% (active)
